Results from article PMC6602471.
In all, about 1,300 sequences were measured (“log fluorescence intensity”: median about 8.9, highest 2% from about 13 on). The sample as a whole holds a higher share of the highest values than the screen did.

target: T1, ELK1 (Homo sapiens, UniProt P19419 1-428); assay: custom PBM; custom protein-binding microarray; buffer, salt, pH and temperature not stated; high values mean tight binding; details: dsDNA, one strand shown
T1 sequence: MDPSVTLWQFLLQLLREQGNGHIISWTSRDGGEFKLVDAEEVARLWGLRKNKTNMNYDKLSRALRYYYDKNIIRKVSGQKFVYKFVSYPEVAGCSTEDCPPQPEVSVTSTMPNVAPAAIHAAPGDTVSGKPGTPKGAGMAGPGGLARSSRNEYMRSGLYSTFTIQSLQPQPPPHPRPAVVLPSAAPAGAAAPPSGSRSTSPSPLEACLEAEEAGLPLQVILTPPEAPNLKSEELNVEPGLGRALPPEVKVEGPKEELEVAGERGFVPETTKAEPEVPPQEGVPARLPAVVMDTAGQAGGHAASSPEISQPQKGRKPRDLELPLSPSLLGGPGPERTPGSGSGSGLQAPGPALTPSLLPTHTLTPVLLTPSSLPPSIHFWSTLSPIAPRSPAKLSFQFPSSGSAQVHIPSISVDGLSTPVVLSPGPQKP

Sequence	binding signal
TGTCGGGTAAGGGAATGTAGATCACGTGGATGAAAAGTCTTGATTCGCTTGACGCTGCTG	8.97 log fluorescence intensity
TACTGACTTCTATATGCGAATGCACATGAATAGACCGTCTTGATTCGCTTGACGCTGCTG	8.96 log fluorescence intensity
GGAAAAAGGCCCAGGGTAACACCGCAAGTGGGCTTAGTCTTGATTCGCTTGACGCTGCTG	8.91 log fluorescence intensity
TACTGACTTATATATGCGAATGCACATGAATAGCCCGTCTTGATTCGCTTGACGCTGCTG	8.94 log fluorescence intensity
GTGTATAGGATCCCATCCAACACACGTGTTACAATGGTCTTGATTCGCTTGACGCTGCTG	9.02 log fluorescence intensity
CGGAAGTGTCGTAAACGTCGGATATCCGGTTCTTCAGTCTTGATTCGCTTGACGCTGCTG	12.6 log fluorescence intensity
TGTCAGGTAAGGGAATGTAGATCACGTGAATGAAAAGTCTTGATTCGCTTGACGCTGCTG	8.9 log fluorescence intensity
TACTGACTTATATATGCGAATGCACATGATTAGACCGTCTTGATTCGCTTGACGCTGCTG	9 log fluorescence intensity
CGCAAGTGTCGTAAACGTCGGATATCCGGTTCTTCTGTCTTGATTCGCTTGACGCTGCTG	12.6 log fluorescence intensity
GTGTATAGGATCCCATTCAACACACGTGTTAAAATGGTCTTGATTCGCTTGACGCTGCTG	8.9 log fluorescence intensity
CGGAAGTGTCGTCAACGTCGGATATCCGGTTCTTCTGTCTTGATTCGCTTGACGCTGCTG	12.6 log fluorescence intensity
CACAGTTTTTACAGTAATGTAGCACGCGTAACTCCTGTCTTGATTCGCTTGACGCTGCTG	8.91 log fluorescence intensity
CGGAAGTGTCGTAAACGTCCGATATCCGGTTCTTCTGTCTTGATTCGCTTGACGCTGCTG	12.3 log fluorescence intensity
GGAAAAAGGCCCAGGGCAACACCGGAAGTGGGCTTAGTCTTGATTCGCTTGACGCTGCTG	10.9 log fluorescence intensity
TAAAGGGAAGACGGTTGTGGTAGATCCGGGTATTAAGTCTTGATTCGCTTGACGCTGCTG	9.61 log fluorescence intensity
GCTGCTGCGTTGCATACCCCACCGGATGTGACCCCGGTCTTGATTCGCTTGACGCTGCTG	10.1 log fluorescence intensity
GTGTATAGGATCCCATCCCACACACGTGTTAAAATGGTCTTGATTCGCTTGACGCTGCTG	9.07 log fluorescence intensity
TAAAGGGAAGACGGTTGTGGTAGTTCCGGGAATTAAGTCTTGATTCGCTTGACGCTGCTG	11.2 log fluorescence intensity
GTGTATAGGATCCCATCCAACACACGTGATAAAATGGTCTTGATTCGCTTGACGCTGCTG	8.94 log fluorescence intensity
CGGAAGTGTCGTAGACGTCGGATATCCGGTTCTTCTGTCTTGATTCGCTTGACGCTGCTG	12.3 log fluorescence intensity
CACAATTTTTACAGTAATGTAGCACGCGTAATTCCTGTCTTGATTCGCTTGACGCTGCTG	8.98 log fluorescence intensity

Sequence	binding signal
CAGCATAGGACTTCTTCCCTGAAGCAAGTGATAACCGTCTTGATTCGCTTGACGCTGCTG	8.97 log fluorescence intensity
TAAAGGGAAGACGGTTGTGGTAGTTCCGGGTTTTAAGTCTTGATTCGCTTGACGCTGCTG	11.2 log fluorescence intensity
TACTGATTTATATATGCGAATGCACATGAATAGACCGTCTTGATTCGCTTGACGCTGCTG	8.91 log fluorescence intensity
TCCGGCTCCCAGCTCCACCCACTTCAGGCCTTGTAGGTCTTGATTCGCTTGACGCTGCTG	8.92 log fluorescence intensity
CGGAAGTGTCATAAACGTCGGATATCCGGTTCTTCTGTCTTGATTCGCTTGACGCTGCTG	12.1 log fluorescence intensity
TACTGACTTATATATGCTAATGCACATGAATAGACCGTCTTGATTCGCTTGACGCTGCTG	8.92 log fluorescence intensity
CGGAAGTGTCGTAAACGTCGGATATCCGGTTCATCTGTCTTGATTCGCTTGACGCTGCTG	12.6 log fluorescence intensity
CGGAAGTGTCGTAAACGGCGGATATCCGGTTCTTCTGTCTTGATTCGCTTGACGCTGCTG	12.6 log fluorescence intensity
TCCGGCTACCAGGTCCACCCACTTCAGGCCTTGTAGGTCTTGATTCGCTTGACGCTGCTG	8.9 log fluorescence intensity
CTGGGACTTGACCCAAATCTGCCACGTGGGTCGTTTGTCTTGATTCGCTTGACGCTGCTG	9 log fluorescence intensity
TAGAGGGAAGACGGTTGTGGTAGTTCCGGGTATTAAGTCTTGATTCGCTTGACGCTGCTG	11.2 log fluorescence intensity
CAGCATAGTACTTCTTCCCTGAAGCAATTGATAACCGTCTTGATTCGCTTGACGCTGCTG	8.98 log fluorescence intensity
TGTCGGGTAAGGGAATGTAGATCACGTGAATGAATAGTCTTGATTCGCTTGACGCTGCTG	8.98 log fluorescence intensity
CGGAAGTGTCGTAAACCTCGGATATCCGGTTCTTCTGTCTTGATTCGCTTGACGCTGCTG	12.2 log fluorescence intensity
CGGACGTGTCGTAAACGTCGGATATCCGGTTCTTCTGTCTTGATTCGCTTGACGCTGCTG	12.2 log fluorescence intensity
CGGAAGCGTCGTAAACGTCGGATATCCGGTTCTTCTGTCTTGATTCGCTTGACGCTGCTG	12.5 log fluorescence intensity
CGGAAGTGTCGCAAACGTCGGATATCCGGTTCTTCTGTCTTGATTCGCTTGACGCTGCTG	12.5 log fluorescence intensity
GTGTATGGGATCCCATCCAACACACGTGTTAAAATGGTCTTGATTCGCTTGACGCTGCTG	9.12 log fluorescence intensity
GATTAATTTCCGCCCTTATTCGCACGTGCCATAACAGTCTTGATTCGCTTGACGCTGCTG	12.5 log fluorescence intensity
CGGGGACTTGACCCAACTCTGCCACGTGGGTCGTTTGTCTTGATTCGCTTGACGCTGCTG	8.96 log fluorescence intensity
